Reference: PubChem BioAssay (NCATS)
A number with no mark means an inactive call. The rule behind the calls is not given here.
Potency is the fitted concentration of half-maximal effect.

What follows are compounds tested on HIV-1 nucleocapsid protein NCp7 (binding to TG oligonucleotide) (assay: HIV Nucleocapsid (AID 346;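 note: potency is for inhibitors that block NC binding and lower polarization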)). Conditions: HIV-1 NC / fluorescein-TGTGTGTG probe, fluorescence polarization.
Summary of the method: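 NCp7 100 nM + fluorescein TG4xF 10 nM; Hepes pH 7.5/250mM NaCl/1uM ZnCl2/0.004% PEG 20000; 1 hr RT; FP, 45 s exposure; oligo-only wells as negative control.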
CS(=O)(=O)Nc1cccc(-c2nc(N3CCNCC3)c3ccccc3n2)c1 was tested, and the Potency was > 20 µM.
For CN(C)c1ncc2nc(-c3ccc(Cl)cc3)c(=O)n(CCC#N)c2n1, the Potency was > 20 µM.
For CN1CCC2(CC1)CCN(C(=O)c1ccncc1)CC2, the Potency was > 20 µM.
For CN(C)c1ncc2nc(-c3ccccc3)c(=O)n(CCc3ccccc3)c2n1, the Potency was > 20 µM.
In the case of Cc1cnc(CNc2ncnc3ccc(-c4ccccc4Cl)cc23)cn1, the Potency is reported as > 20 µM.
With O=c1cnc2cncnc2n1Cc1ccccc1 the Potency was > 4 µM.
N#Cc1cccc(-c2cc(NCc3cccs3)ncn2)c1 was tested, and the Potency was > 20 µM.
Compound N#CCCn1c(=O)c(-c2cccs2)nc2cnc(N3CCNCC3)nc21 has a Potency of 16.4 µM.
In the case of O=S(=O)(c1ccccc1)N1CCC2(CCCN(c3ccncc3)C2)CC1, the Potency is reported as > 20 µM.
COc1ccc(NC(=O)N2CCCC3(CCN(C(=O)c4ccc(OC)cc4)CC3)C2)cc1 was tested, and the Potency was > 20 µM.
In the case of Cc1noc(C)c1-c1cc(NCc2cccs2)ncn1, the Potency is reported as > 20 µM.
In the case of O=c1c(-c2ccc(Cl)cc2)nc2cnc(N3CCNCC3)nc2n1CCc1ccccc1, the Potency is reported as > 20 µM.
O=C(c1ccncc1)N1CCC2(CC1)CN(c1cccc(-c3ccccc3)c1)C2 was tested, and the Potency was > 20 µM.
For COc1ccc(Oc2ncc3nc(CCc4ccccc4)c(=O)n(CCC#N)c3n2)cc1, the Potency was > 20 µM.
In the case of Cn1c(=O)c(CCc2ccccc2)nc2cnc(N3CCOCC3)nc21, the Potency is reported as > 20 µM.
For Cc1noc(C)c1C(=O)N1CCC[C@@]2(CCN(Cc3cc(C(F)(F)F)cc(C(F)(F)F)c3)C2)C1, the Potency was > 20 µM.
Cc1cccc(CNc2cc(-c3ccc(N(C)C)cc3)ncn2)c1 was tested, and the Potency was > 20 µM.
For COc1ccccc1CN1CC[C@@]2(CCCN(C(=O)c3cnccn3)C2)C1, the Potency was > 20 µM.
COc1ccc(NC(=O)N2CC[C@@]3(CCCN(C(=O)c4cccn4C)C3)C2)cc1 was tested, and the Potency was > 20 µM.
In the case of CCNc1ncc2ncc(=O)n(Cc3cccc(OC)c3)c2n1, the Potency is reported as > 20 µM.
Cc1cnc(CNc2ncncc2-c2ccccc2C(F)(F)F)cn1 was tested, and the Potency was > 20 µM.
With CN(C)c1ncc2nc(CCc3ccccc3)c(=O)n(Cc3ccc(F)cc3)c2n1 the Potency was > 20 µM.
With COc1ccccc1-c1nccc(-n2ccnc2)n1 the Potency was > 20 µM.
With COc1ccccc1-c1nc(NCCN2CCOCC2)c2ccccc2n1 the Potency was > 20 µM.
CCNc1ncc2ncc(=O)n(Cc3ccc(F)cc3)c2n1 was tested, and the Potency was > 20 µM.
For CC(=O)N1CCC[C@@]2(CCN(c3ccccc3)C2)C1, the Potency was > 20 µM.
For COCCn1c(=O)c(-c2ccc(F)cc2)nc2cnc(OC)nc21, the Potency was > 20 µM.
In the case of COc1ncc2nc(C)c(=O)n(CCc3ccccc3)c2n1, the Potency is reported as > 20 µM.
In the case of Cc1nc2cnc(N3CCN(C)CC3)nc2n(C2CC2)c1=O, the Potency is reported as > 20 µM.
CC(C)NC(=O)N1CCC2(CC1)CCN(C(=O)c1cccn1C)CC2 was tested, and the Potency was > 20 µM.
For COc1ccc(-n2c(=O)c(-c3cccc(Cl)c3)nc3cncnc32)cc1, the Potency was > 4 µM.
In the case of Cc1cnc(CNc2ncncc2-c2cccnc2)cn1, the Potency is reported as > 20 µM.
For CC(C)CN1CCCC2(CCN(C(=O)c3csnn3)CC2)C1, the Potency was > 20 µM.
Cc1cnc(CNc2nc(-c3ccccc3C)nc3ccccc23)cn1 was tested, and the Potency was > 20 µM.
For COC(=O)N1CCC2(CC1)CCN(c1ccccn1)CC2, the Potency was > 20 µM.
O=C(c1ccncc1)N1CCC2(CC1)CN(c1ccccc1)C2 was tested, and the Potency was > 20 µM.
With COc1ccccc1CN1CCCC2(CCN(C(=O)c3cc(C(F)(F)F)cc(C(F)(F)F)c3)CC2)C1 the Potency was > 20 µM.
COc1ccccc1CCn1c(=O)c(-c2ccc(F)c(F)c2)nc2cncnc21 was tested, and the Potency was > 20 µM.
With CS(=O)(=O)Nc1cccc(-c2nc(Nc3ccccc3)c3ccccc3n2)c1 the Potency was > 20 µM.
For COc1ccc(-n2c(=O)cnc3cnc(N(C)C)nc32)cc1, the Potency was > 20 µM.
